Reference: PubChem BioAssay AID1619 (SRMLSC, 2009)
Out of some 220,000 compounds screened, about 830 (0.38%) were called active.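 How the source made its calls: active means compound inhibiting the enzyme by more than half at any dose during confirmatory dose-response retesting; inconclusive means strong single-dose inhibitors picked by rank but not retested; inactive means the rest.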 The list is a sample of the results. Results with a measured potency or affinity are listed apart.

target: Leucine aminopeptidase (Plasmodium falciparum (isolate 3D7)) (UniProt Q8IL11); experiment: P. falciparum M17LAP inhibitors, primary screen, biochemical, fluorogenic H-Leu-NHMec substrate, 1536-well (AID 1619); conditions: recombinant M17LAP, H-Leu-NHMec fluorogenic kinetic assay; at 30 µM; stronger effect = higher value;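 further: plate controls were full reaction with DMSO carrier for no effect and no enzyme background for full effect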
Sequence (Q8IL11 whole entry, looked up): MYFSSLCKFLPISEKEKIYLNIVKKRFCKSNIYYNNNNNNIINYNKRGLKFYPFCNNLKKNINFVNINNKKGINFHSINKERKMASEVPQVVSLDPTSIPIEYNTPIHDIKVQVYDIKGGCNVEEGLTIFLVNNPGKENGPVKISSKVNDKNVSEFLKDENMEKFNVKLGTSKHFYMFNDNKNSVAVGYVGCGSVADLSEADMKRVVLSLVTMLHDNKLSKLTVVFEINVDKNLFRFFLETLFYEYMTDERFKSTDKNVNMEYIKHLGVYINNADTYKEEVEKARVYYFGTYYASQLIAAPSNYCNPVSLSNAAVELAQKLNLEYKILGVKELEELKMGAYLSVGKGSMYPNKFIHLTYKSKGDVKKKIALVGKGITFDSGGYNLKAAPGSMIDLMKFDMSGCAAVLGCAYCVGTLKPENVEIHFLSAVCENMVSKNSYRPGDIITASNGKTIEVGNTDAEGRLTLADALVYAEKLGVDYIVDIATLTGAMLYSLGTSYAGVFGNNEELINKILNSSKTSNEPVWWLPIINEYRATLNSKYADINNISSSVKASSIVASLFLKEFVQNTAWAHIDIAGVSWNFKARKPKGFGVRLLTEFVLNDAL

inhibition, inactive:
Cc1cccc(NC(=O)Cn2nc([N+](=O)[O-])c(Br)c2C)n1 -0.63%
CCCn1c(/N=C/c2c[nH]c3ccccc23)nc2ccccc21 0.08%
CN(CCC#N)C(=O)COC(=O)/C=C/c1ccc2c(c1)OCO2 2.65%
COc1ccc(C2=CC3=C(Br)C(=O)C(C)(OC(=O)C4CCCC4)C(=O)C3=CO2)cc1 (stereo unspecified) 22.1%
Cc1sc(NC(=O)C2CCCC2)c(C#N)c1C 3.61%
CC1(C)Cc2c(sc(NC(=O)Cc3ccccc3)c2C#N)CO1 20.3%
CCOC(=O)c1c(NC(=O)C2CC(Cl)=CCC2C(=O)O)sc2c1CC(C)(C)OC2 (stereo unspecified) 42.4%
CC(=O)Nc1sc2c(c1C#N)CCC2 -2.63%
CC(=O)Nc1sc2c(c1C#N)CCCC2 -9.07%
Cc1sc(NC(=O)C2CCCO2)c(C#N)c1C (stereo unspecified) 5.77%
Cn1nnnc1SCC(=O)Nc1cccc(S(=O)(=O)N2CCCC2)c1 -2.95%
O=C(Nc1nnc(SCc2ccccc2F)s1)c1ccco1 8.78%
Cc1ccc(NC(=O)Nc2cccc(Cl)c2)c(C(=O)O)c1 -7.94%
CCOC(=O)c1ccccc1NC(=O)CN1C(=O)c2ccccc2S1(=O)=O -15.2%
COc1ccc(OC)c(NC(=O)CN2C(=O)c3ccccc3S2(=O)=O)c1 23.2%
COc1ccc(C)cc1NC(=O)CN1C(=O)c2ccccc2S1(=O)=O 11.2%
CCC(C)NC(=O)c1ccccc1NC(=O)CN1C(=O)c2ccccc2S1(=O)=O (stereo unspecified) -2.81%
C/C(=N\NC(=O)c1cccc(S(=O)(=O)N2CCCC2)c1)c1cccs1 0.78%
O=C(CN1CCN(c2ncc(C(F)(F)F)cc2Cl)CC1)NC(=O)NCc1ccccc1 -3.07%
Cn1c2c(c(=O)n3ncnc13)CCCC2 -2.57%
Cc1ccc(OCCCC(=O)Nc2ccc(Br)cc2)cc1 -1.62%
O=C(COC(=O)c1cccnc1)Nc1ccccc1 2.57%
CCn1c(CCNC(=O)c2ccc(OC)cc2)nnc1SCC(=O)Nc1ccccc1F 1.93%
O=C(O)CCC(=O)Nc1ccc(OCC(=O)O)cc1 -3.01%
CCOc1ccc(NC(=O)CSc2nnc(CCNC(=O)c3ccc(OC)cc3)n2C)cc1 23.6%
O=C(O)Cn1nnnc1SCC(=O)Nc1ccccc1F 18.7%
CCn1nnnc1SCC(=O)Nc1ccc(OC)cc1 3.82%
Cc1ccc(NC(=O)COC(=O)c2cccnc2)cc1 25.2%
Cc1ccccc1NC(=O)NCc1ccc2c(c1)OCO2 5.21%
O=C(c1cnsn1)N1CCN(c2ccccn2)CC1 -4.02%
Cc1nc(C(=O)O)nn1-c1ccc([N+](=O)[O-])cc1 0.22%
COc1cccc([C@@H]2Oc3ccc(OC)cc3C(=O)[C@H]2OC(=O)N[C@H](C)C2CCCCC2)c1 -23.2%
O=[N+]([O-])c1ccc2c(c1)/C(=N\O)c1ccccc1-2 2.49%
CN1CCN(c2ccc(C(CC(N)=O)NC(=O)Cc3ccc(Br)cc3)cc2[N+](=O)[O-])CC1 (stereo unspecified) 5.26%
O=C(N/N=C\c1ccc2c(c1)OCO2)c1ccco1 26.4%
Nn1cnnc1SCC(=O)Nc1ccc(C2CCCCC2)cc1 -2.76%
CCCCOc1ccc(C(=O)O)cc1 23.4%
CCCc1nnc(SCC(=O)Nc2ccc(OCC)cc2)n1N 30.4%
CCOc1ccc(OCC)c(NC(=O)CSCC(=O)O)c1 2.8%
CCn1nnnc1SCC(=O)Nc1ccc(OCc2ccccc2)cc1 4.99%
CCCCOc1ccc(CC(=O)NCC(=O)O)cc1 4.31%
O=C(CSCCO)Nc1ccc(C2CCCCC2)cc1 6.11%
CCOc1ccc(NC(=O)CCC(=O)O)cc1 18%
O=C(Nc1nc2ccsc2c(=O)s1)c1ccco1 2.03%
COc1cc(/C=N/NC(=O)c2ccccc2Cl)ccc1Oc1ccc([N+](=O)[O-])cn1 3.71%
COC(=O)c1ccccc1NC(=O)c1ccccc1N(C)S(=O)(=O)c1ccccc1 -2.99%
CCN(C(=O)CCc1nc(-c2ccc(OC)cc2)no1)c1cc(OC)ccc1OC -5.65%
Cc1ccc(S(=O)(=O)N(C)CC(=O)OCC(=O)NC(c2ccccc2)c2ccccc2)cc1 11.4%
Cc1ccc(-c2ccc(/C=N/NC(=O)c3ccccc3O)o2)cc1 3.44%
COc1ccc(C(=O)Nc2nc3cc4c(cc3s2)OCCO4)c(OC)c1 -6.2%
Cc1ccc(NC(=O)NCc2ccccn2)cc1 5.76%
Cc1ccc(C(=O)NNC(=S)NC(=O)COc2ccccc2)cc1 16.5%
O=C(CCc1ccccc1)NNC(=S)NC(=O)c1ccc(Cl)cc1 92.7%
CC(C)(C)c1cc(CCC(=O)NN)cc(C(C)(C)C)c1O -14%
O=C(Cc1cccs1)NNC(=S)NC(=O)c1ccc(F)c(F)c1 7.14%
CC(=O)NC(=S)NNC(=O)CCc1ccccc1 21.3%
COc1ccc(C(=O)NC(=S)NNC(=O)COc2ccccc2)cc1 1.34%
COc1ccc(C(=O)NC(=S)NNC(=O)Cc2cccs2)cc1 41.2%
CC(C)(C)c1cc(CCC(=O)NNC(=O)c2ccco2)cc(C(C)(C)C)c1O -5.01%
CCOC(=O)N1CCC(N2C(=O)c3ccccc3C2Nc2ccc(S(=O)(=O)N3CCOCC3)cc2)CC1 (stereo unspecified) 2.69%
Cc1cccc(NC(=O)CCCn2cc([N+](=O)[O-])cn2)n1 -2.41%
COc1ccc(OC)c(NC(=O)CSCC(=O)O)c1 6.02%
Cc1cc(C(=O)CCC(=O)N2CCN(S(=O)(=O)c3cccs3)CC2)c(C)s1 0.37%
CN1C[C@@H]2C[C@@H](c3cccn3-c3nccs3)N3CCC[C@@]23C1=O -0.22%
Cc1ccc(NC(=O)CN2CCCCCC2)cc1Br 9.91%
Cc1cc(C(=O)CCl)c(C)n1-c1cccc(S(=O)(=O)N2CCOCC2)c1 1.27%
Cc1cc(C(=O)COc2ccccc2[N+](=O)[O-])c(C)n1-c1cccc(S(=O)(=O)N2CCOCC2)c1 2.08%
CCSC1=C(C#N)C(c2ccccc2Cl)C(C(=O)c2cccs2)C(O)(C(F)(F)F)N1 (stereo unspecified) -2.94%
CC(Sc1ccc2c(c1)OCCO2)C(=O)Nc1ccc2c(c1)OCO2 (stereo unspecified) 31.4%
CC(Sc1ccc2c(c1)OCCO2)C(=O)Nc1ccc(N2CCOCC2)cc1 (stereo unspecified) -0.69%
O=C(CSc1ccc2c(c1)OCCO2)Nc1ncc(Cl)cc1Cl 33.8%
CCCNC(=O)NC(=O)CSc1ccc2c(c1)OCCO2 -3.31%
CCOc1cc(S(=O)(=O)Nc2ccccc2CC)ccc1Cl 8.77%
O=C(CSc1nnc(NC2CCCCC2)s1)NCc1ccco1 1.38%
O=C(CSc1nnc(NC2CCCCC2)s1)NC1CCS(=O)(=O)C1 (stereo unspecified) 11.6%
Cc1nnc(SCC(=O)NN2C(=O)NC3(CCCCC3)C2=O)s1 0.53%
Nc1nnc(SCC(=O)NN2C(=O)NC3(CCCCC3)C2=O)s1 28%
Cn1nc(C(=O)NNc2c(F)c(F)cc(F)c2F)c2ccccc2c1=O 10.2%
Cc1ccccc1Nc1nc(N)nc(CSc2nnnn2-c2ccccc2)n1 2.91%
CCCCn1nc(C(=O)Nc2cc(S(=O)(=O)N(C)C)ccc2C)c2ccccc2c1=O 0.9%
CCCN(c1ccc(C(=O)OC)cc1)S(=O)(=O)c1ccccc1 -1.32%
Cc1cccc(C)c1NC(=O)CSc1nnc(NC(=O)CN2CCOCC2)s1 24.1%
Cc1cccc(Nc2nnc(SCC(=O)Nc3cccc(S(=O)(=O)N4CCCCC4)c3)s2)c1 33.5%
CC(=O)c1ccc(NC(=O)CSc2nnc(NC(=O)CN3CCOCC3)s2)cc1 28.4%
Cc1cccc(NC(=O)CSc2nnc(NC(=O)CN3CCCCC3)s2)c1 52.7%
CCc1ccc(Nc2nnc(SCC(=O)Nc3ccc(C(=O)O)cc3)s2)cc1 33%
O=C(CSc1nnc(NC(=O)CN2CCOCC2)s1)Nc1ccccc1 27.4%
O=C(NCCN1CCN(c2ccccc2)CC1)c1ccc(NC(=O)C2CCCO2)cc1 (stereo unspecified) -5.43%
CC1=CC(C2CC(=O)N(c3ccccc3C)C2=O)CC2C(=O)N(c3ccccc3C)C(=O)C12 (stereo unspecified) 3.8%
CC1=C(C(=O)OCC2CCCO2)C(c2ccncc2)C2=C(CC(C)(C)CC2=O)N1 (stereo unspecified) -16.9%
O=[N+]([O-])c1ccc2c(c1)C=C1CCCCC1(N1CCCCC1)O2 (stereo unspecified) 9.55%
COc1ccc(/C=C2\SC(=O)N(CCn3cnnn3)C2=O)cc1 -2.01%
O=C(CN1CCN(Cc2ccc(F)cc2Cl)C1=O)NCCc1ccccc1 8.72%
CC1CCCN(c2nc(NCc3ccco3)nc(N)c2[N+](=O)[O-])C1 (stereo unspecified) -3.16%
CCCC(=O)Nc1nnc(-c2ccco2)s1 -4.22%
O=C(CCc1nc2ccccc2[nH]c1=O)OCC(=O)c1cccc2ccccc12 -3.73%
